# Test results taken from PubChem BioAssay.
# Active and inactive are the calls of the source.
# Assays:
# [1] = system: Plasmodium falciparum Sir2 (PF13_0152, Sir2A); assay: pfSir2 binders on small-molecule microarrays, primary screen, biochemical, small-molecule microarray, 635 nm fluorescence (AID 1098); settings: small-molecule microarray binding, fluorescence 635 nm; higher = more signal;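 further: score merges spot fluorescence intensity with its signal-to-noise ratio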
# [2] = small-molecule microarray binders of probe aDKK1, primary screen, biochemical, biotinylated probe, 635/667 nm fluorescence (AID 1099); settings: higher = more signal;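 further: score merges 667nm spot fluorescence with signal to noise across triplicate slides; reference of the scale not given here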
# [3] = small-molecule microarray binders of probe aCHRDL2, primary screen, biochemical, biotinylated probe, 635/667 nm fluorescence (AID 1100); settings: higher = more signal
# [4] = splicing luciferase reporter signal modulators, primary screen, spliceosome inhibition project, cell-based, HEK293, splice +/- reporter (AID 1101); settings: luminescence, 24 h, higher = more signal, called active from +8 up or from −8 down;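 further: HEK293 cells carrying a splicing-competent luciferase reporter gene; test concentration not given here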
# [5] = biological target: Fibroblast growth factor 10 (Homo sapiens) (UniProt O15520); assay: FGF10 binders on small-molecule microarrays, primary screen, biochemical, small-molecule microarray, 635 nm fluorescence (AID 1102); settings: FGF10 binding, fluorescence 635 nm, higher = more signal
# Sequence of Fibroblast growth factor 10 (Homo sapiens) (O15520 whole entry, looked up): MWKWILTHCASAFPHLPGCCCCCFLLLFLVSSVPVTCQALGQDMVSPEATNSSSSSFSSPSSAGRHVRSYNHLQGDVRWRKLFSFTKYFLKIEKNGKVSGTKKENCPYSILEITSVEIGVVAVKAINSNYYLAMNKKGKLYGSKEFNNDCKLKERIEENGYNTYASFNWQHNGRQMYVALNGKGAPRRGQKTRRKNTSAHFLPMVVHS
# [6] = system: glycogen synthase kinase-3 (GSK3A per assay name; protocol says GSK3B); assay: GSK3 binders on small-molecule microarrays, primary screen, biochemical, small-molecule microarray, 635 nm fluorescence, GSK3A (AID 1103); settings: small-molecule microarray binding, fluorescence 635 nm; higher = more signal; further: the record names both GSK3A and GSK3B
# [7] = biological target: Epidermal growth factor receptor (Homo sapiens) (UniProt P00533); assay: EGFR binders on small-molecule microarrays, primary screen, biochemical, small-molecule microarray, 635 nm fluorescence (AID 1104); settings: EGFR binding, higher = more signal;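 further: score merges 667 nm emission intensity with spot signal to noise over triplicate slides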
# Sequence of Epidermal growth factor receptor (Homo sapiens) (P00533 whole entry, looked up): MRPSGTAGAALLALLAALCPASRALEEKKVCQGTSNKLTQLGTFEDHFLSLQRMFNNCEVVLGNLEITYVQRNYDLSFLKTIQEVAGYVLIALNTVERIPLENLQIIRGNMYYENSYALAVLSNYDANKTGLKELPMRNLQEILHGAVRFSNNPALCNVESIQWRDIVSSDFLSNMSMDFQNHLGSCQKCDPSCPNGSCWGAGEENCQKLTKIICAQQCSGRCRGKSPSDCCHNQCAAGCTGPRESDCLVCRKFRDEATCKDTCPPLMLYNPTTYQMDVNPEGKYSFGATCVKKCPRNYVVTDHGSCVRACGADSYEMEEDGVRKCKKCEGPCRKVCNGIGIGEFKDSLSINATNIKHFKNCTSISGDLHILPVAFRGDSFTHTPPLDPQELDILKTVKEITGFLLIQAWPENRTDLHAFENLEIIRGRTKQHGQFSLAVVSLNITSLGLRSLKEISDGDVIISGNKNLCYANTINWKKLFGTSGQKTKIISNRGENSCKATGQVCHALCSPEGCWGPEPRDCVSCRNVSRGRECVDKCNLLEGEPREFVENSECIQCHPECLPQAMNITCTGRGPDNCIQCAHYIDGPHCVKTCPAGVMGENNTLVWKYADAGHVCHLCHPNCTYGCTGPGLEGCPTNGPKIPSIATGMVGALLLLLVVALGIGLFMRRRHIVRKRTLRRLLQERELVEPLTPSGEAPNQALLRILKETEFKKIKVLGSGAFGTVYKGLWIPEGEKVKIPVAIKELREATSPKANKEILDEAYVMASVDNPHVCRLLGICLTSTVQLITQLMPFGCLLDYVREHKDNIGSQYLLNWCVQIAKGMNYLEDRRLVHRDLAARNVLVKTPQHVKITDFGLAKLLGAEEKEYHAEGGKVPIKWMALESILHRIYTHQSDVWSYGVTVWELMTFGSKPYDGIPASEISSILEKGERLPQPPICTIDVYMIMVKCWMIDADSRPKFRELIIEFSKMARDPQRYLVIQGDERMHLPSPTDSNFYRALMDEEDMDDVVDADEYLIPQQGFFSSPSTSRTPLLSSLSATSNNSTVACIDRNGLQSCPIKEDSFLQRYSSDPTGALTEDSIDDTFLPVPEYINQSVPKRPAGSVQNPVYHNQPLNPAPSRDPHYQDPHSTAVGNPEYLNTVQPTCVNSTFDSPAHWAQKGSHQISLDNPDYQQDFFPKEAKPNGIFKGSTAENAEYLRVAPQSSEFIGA
# [8] = biological target: Follistatin-related protein 3 (Homo sapiens) (UniProt O95633); assay: FSTL3 binders on small-molecule microarrays, primary screen, biochemical, small-molecule microarray, 635 nm fluorescence (AID 1105); settings: FSTL3 binding, higher = more signal;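 further: score merges emission near 667 nm and signal to noise per printed spot across three slides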
# Sequence of Follistatin-related protein 3 (Homo sapiens) (O95633 whole entry, looked up): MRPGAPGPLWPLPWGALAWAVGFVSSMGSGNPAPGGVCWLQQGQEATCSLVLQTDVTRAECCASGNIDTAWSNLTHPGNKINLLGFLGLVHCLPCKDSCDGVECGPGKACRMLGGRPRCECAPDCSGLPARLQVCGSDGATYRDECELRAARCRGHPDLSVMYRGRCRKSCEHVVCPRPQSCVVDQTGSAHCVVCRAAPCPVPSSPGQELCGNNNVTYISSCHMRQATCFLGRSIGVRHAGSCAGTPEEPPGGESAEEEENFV
# [9] = biological target: Dickkopf-related protein 1 (Homo sapiens) (UniProt O94907); assay: DKK1 binders on small-molecule microarrays, primary screen, biochemical, small-molecule microarray, 635 nm fluorescence scan (AID 1106); settings: DKK1 binding, higher = more signal;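 further: score merges emission near 667 nm with signal to noise over three replicate slides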
# Sequence of Dickkopf-related protein 1 (Homo sapiens) (O94907 whole entry, looked up): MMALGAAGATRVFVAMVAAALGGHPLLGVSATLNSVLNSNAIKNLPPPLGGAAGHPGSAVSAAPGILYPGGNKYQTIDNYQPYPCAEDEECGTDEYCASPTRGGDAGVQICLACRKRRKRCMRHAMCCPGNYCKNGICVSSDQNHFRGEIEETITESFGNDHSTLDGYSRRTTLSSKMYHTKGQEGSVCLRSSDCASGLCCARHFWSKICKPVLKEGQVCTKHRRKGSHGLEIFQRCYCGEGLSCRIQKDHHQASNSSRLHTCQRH
# [10] = system: Inhibin beta A chain (activin A); assay: INHBA (activin A) binders on microarrays, primary screen, biochemical, small-molecule microarray, 635 nm fluorescence scan (AID 1107); settings: small-molecule microarray binding, higher = more signal;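 further: mouse activin A protein probed at 4.33 µg/mL on printed slides; score merges bound-protein fluorescence near 667 nm with spot signal-to-noise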
SMILES,composite z-score [1],composite z-score [2],composite z-score [3],z-score [4],composite z-score [5],composite z-score [6],composite z-score [7],composite z-score [8],composite z-score [9],composite z-score [10]
O=C1C2C=CC(C(O)c3cccc4ccccc34)N(Nc3ccccc3F)C2C(=O)N1c1ccccc1 (stereo not given),0.927,0.977,1.02,-0.05 (inactive),0.606,1.18,0.172,0.79,-0.311,0.723
COC(=O)[C@@]1(CCS(=O)(=O)c2ccccc2)N=C(c2ccc(OCCCO)cc2)O[C@H]1c1ccccc1CN=[N+]=[N-],1.21,1.11,1.2,0.362 (inactive),0.336,1.24,0.143,1.01,-0.0332,0.799
CN1C(=O)C2C=CC(C(O)C3CC=CCC3)N(N(c3ccccc3)c3ccccc3)C2C1=O (stereo not given),0.206,0.244,0.944,0.773 (inactive),-0.291,-1.64,0.664,0.184,0.175,1.87
CC(C)C(=C=CC[C@@H](O)c1ccc(OCCO)cc1)C[C@@H](O)COCc1ccccc1,0.413,-0.133,-0.222,-1.97 (inactive),1.23,0.099,-0.516,0.478,-0.198,0.992
CCOC(=O)C1=CC[C@@H](c2ccccc2)N(S(=O)(=O)c2ccc(C)cc2)[C@H]1c1ccccc1C,1.42,0.311,0.431,-0.876 (inactive),0.607,0.683,0.375,1.05,0.349,0.97
NC(=O)NCC#Cc1ccc2c(c1)[C@]1(C(=O)N2)[C@H](c2ccc(O)cc2)N2[C@H](c3ccccc3)[C@H](c3ccccc3)OC(=O)[C@H]2[C@@H]1C(=O)O,-0.0693,-0.173,0.617,0.307 (inactive),-0.114,-0.928,-0.683,-0.966,-1.22,-0.203
C=CCOC(=O)[C@H]1[C@@H]2C(=O)O[C@@H](c3ccccc3)[C@@H](c3ccccc3)N2[C@@H](c2ccc(OCCOC(=O)[C@H]3C[C@H]4C(=O)N[C@@H](CCCCNC(C)=O)C(=O)N4[C@H]3c3cccc(OCCO)c3)cc2)[C@]12C(=O)Nc1ccccc12,1.42,-0.194,0.285,0.29 (inactive),1.31,1.32,0.674,0.775,0.824,0.134
C=C(C(=O)CC[C@@H](OC(=O)c1cccnc1)c1ccccc1OCCO)C(C)C,0.0757,-0.181,0.0623,1.34 (inactive),0.969,0.342,0.029,0.401,0.063,1.34
C=C[C@H](C)[C@@H](OC(=O)Nc1ccc(OC)cc1)c1ccc(O)c2ccccc12,0.408,-0.398,-0.083,2.41 (inactive),-0.117,-0.177,-0.568,0.386,0.209,0.722
NC(=O)[C@@H]1[C@H]2C(=O)O[C@H](c3ccccc3)[C@H](c3ccccc3)N2[C@H](c2ccc(O)cc2)[C@@]12C(=O)Nc1ccccc12,0.0555,-0.109,0.798,-0.936 (inactive),-0.433,-1.04,-0.49,-1.06,-1.91,-0.638
O=C(NCCO)C1=C[C@H](Oc2ccccc2I)[C@@H](O)[C@H](N(Cc2ccco2)C(=O)Cc2ccccc2)C1,-0.012,-0.223,-0.453,-0.0906 (inactive),0.556,0.349,0.508,0.468,0.431,0.497
NC(=O)NCC#Cc1ccc2c(c1)[C@]1(C(=O)N2)[C@H](C(N)=O)[C@H]2C(=O)O[C@H](c3ccccc3)[C@H](c3ccccc3)N2[C@@H]1c1ccc(O)cc1,1.51,-0.912,-0.142,-0.712 (inactive),0.353,-0.348,-0.858,-0.0676,-1.27,0.778
C=CCOC(=O)[C@H]1[C@@H]2C(=O)O[C@@H](c3ccccc3)[C@@H](c3ccccc3)N2[C@@H](c2ccc(OCCOC(=O)[C@H]3C[C@H]4C(=O)N[C@@H](CCCC[N+](C)(C)C)C(=O)N4[C@H]3c3ccc(O)cc3)cc2)[C@]12C(=O)Nc1ccc(I)cc12,1.48,0.177,-0.228,1.2 (inactive),0.332,0.86,0.0741,0.803,1.41,0.225
O=C1OCCC/C=C\[C@H]2OC34C=CCN(Cc5ccccc5)C(=O)[C@H]3N(CCCO)C(=O)[C@@H]4C12 (stereo not given in full),1.26,-0.0379,0.794,0.422 (inactive),-0.967,-0.972,-1.55,-1.57,-1.66,-0.583
CN(C)C(=O)[C@@]1(CCS(=O)(=O)c2ccccc2)COC(c2ccc(OCCCO)cc2)=N1,0.656,0.476,0.977,-0.824 (inactive),0.314,0.476,0.0041,-0.448,-0.471,1.04
N#Cc1ccc(NN2C(C(O)C(c3ccccc3)c3ccccc3)C=CC3C(=O)N(c4ccccc4)C(=O)C32)cc1 (stereo not given),0.793,0.609,0.725,-0.327 (inactive),1.2,1.28,-0.0158,0.864,-1.06,0.0017

SMILES,composite z-score [1],composite z-score [2],composite z-score [3],z-score [4],composite z-score [5],composite z-score [6],composite z-score [7],composite z-score [8],composite z-score [9],composite z-score [10]
O=C1C2C=CC(C(O)c3cc(C(F)(F)F)cc(C(F)(F)F)c3)N(n3cnnc3)C2C(=O)N1Cc1ccccc1 (stereo not given),0.716,-0.0958,0.531,-0.27 (inactive),-0.409,-0.261,-0.165,-0.103,-1.17,-0.301
COC(=O)[C@@]1(Cc2ccc(F)cc2)[C@H]2c3cc(C(=O)N(C)C)n(Cc4ccccc4)c3C[C@H]2CN1C(=O)c1ccccc1,1.18,1.06,0.971,-0.376 (inactive),0.483,-0.159,-0.22,0.827,-0.251,0.766
NC(=O)N1C(=O)C2C(C1=O)C1C=C(c3ccc(CO)cc3)C2C(c2cccs2)N1Cc1cccc(OC(F)(F)F)c1 (stereo not given),-0.148,0.799,1.02,-1.99 (inactive),0.302,-0.343,-0.813,0.122,0.245,1.49
CCCC[C@H]1OB(O)C[C@H]2C1=C(COC)C[C@H]1C(=O)N(C)C(=O)[C@H]12,0.0079,-0.252,-0.599,0.377 (inactive),0.486,-0.0431,0.12,0.564,0.281,0.687
COCCOC(=O)N1C(=O)[C@@]2(c3cc(C#Cc4ccc(OC)cc4)ccc31)[C@H](c1ccc(OCCO)cc1)N1[C@H](c3ccccc3)[C@H](c3ccccc3)OC(=O)[C@H]1[C@@H]2C(=O)N1CCN(c2ncccn2)CC1,-0.0214,0.775,0.257,-0.449 (inactive),0.703,1.28,0.667,1.27,1.28,-0.0857
O=C1C[C@@](C(=O)NC2CC2)(c2ccc([N+](=O)[O-])cc2)[C@@H](c2ccc(CO)cc2I)N1C1CCCCC1,1.02,0.666,-0.0524,-0.497 (inactive),1.19,0.931,0.414,1.25,0.486,0.245
COC(=O)[C@@]1(Cc2ccc(OC)cc2)[C@H]2c3cc(C(=O)N4CCCC4)n(Cc4ccc(C)c(F)c4F)c3C[C@H]2CN1C(=O)c1ccccc1,1.05,1.09,1.33,-0.282 (inactive),0.791,1.29,-0.139,1.18,-0.602,0.702
C=CCNC(=O)[C@@H]1[C@H]2C(=O)O[C@H](c3ccccc3)[C@H](c3ccccc3)N2[C@H](c2ccc(O)cc2)[C@@]12C(=O)Nc1ccc(C#CCNC(N)=O)cc12,0.213,-0.3,0.778,0.788 (inactive),0.0464,-0.489,-0.219,-0.164,-0.732,-0.0122
COc1ccc(CCNC(=O)[C@@H]2c3ccccc3C(=O)N(Cc3ccccc3Cl)[C@H]2c2ccc(CO)cc2)cc1,0.489,0.235,0.602,-0.153 (inactive),0.212,0.412,-0.0373,-0.182,0.0477,0.674
COc1ccc(CCNC(=O)[C@@]2(Sc3ccc(C)cc3)CC(=O)N(C3Cc4ccccc4C3)[C@@H]2c2ccc(CO)cc2I)cc1,1.09,0.736,0.575,-1.27 (inactive),-0.461,-0.64,-0.895,-0.856,-1.41,0.48
CC(C)OC(=O)C=C1C[C@@H](c2ccccn2)O[C@@H](c2ccccn2)O1,-0.152,-0.778,-1.68,1.08 (inactive),0.627,0.201,0.891,1.1,1.47,1.21
C=C(COC)/C(=C/C[C@@H](OC(C)=O)c1ccc(OCCO)cc1)c1cnc2ccccc2c1,1.14,-0.151,0.352,-0.949 (inactive),1.57,0.369,0.824,1.49,1.25,1.7
CC(C)NC(=O)[C@@H]1c2ccccc2C(=O)N(C2Cc3ccccc3C2)[C@H]1c1ccc(CO)cc1,0.959,0.172,0.749,-0.535 (inactive),0.16,0.726,-0.477,0.0389,-0.224,0.175
CCOC(=O)C[C@H]1[C@H](OC(=O)c2cc3ccccc3oc2=O)[C@@H](NC(=O)c2ccccc2)c2cc(OCCCO)ccc2N1C(=O)c1ccc2ccccc2n1,0.485,-0.128,-0.446,0.0189 (inactive),0.72,0.228,0.536,1.11,0.425,0.344
CCCC[C@@H]1C[C@H]1[C@@H](NC(=O)c1ccco1)c1ccccc1C(F)(F)F,-0.323,2.11,1.39,-0.255 (inactive),0.3,-0.291,-0.127,0.449,-0.316,1.49
C=CC[C@]1(C(=O)NCc2ccccc2)N=C(c2ccc(OCCCO)cc2)O[C@H]1c1ccccc1N=[N+]=[N-],1.33,-0.0281,1.11,-0.457 (inactive),0.819,0.849,0.174,0.637,-0.284,1.29
